# According to PubChem BioAssay (NCI):
# This is part of a sample that, as a whole, favours compounds with a hit. Of some 83,000 tested, about 20% had one in any assay.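 Activity criterion: percent growth below 10, measured after cells in 96-well plates were exposed to a single compound concentration for 48 hours.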 Unmarked numbers belong to inactive results. Activity calls are given as the source filed them.
# Assays:
# Assay in all cases: NCI-60 one-dose screen, 48 h (100 = growth as untreated, 0 = no growth, -100 = all killed)
# Settings in all cases: 10 µM unless noted
# [1] = tested on: NCI-H23 lung
# [2] = tested on: NCI-H226 lung
# [3] = tested on: NCI-H322M lung
# [4] = tested on: HOP-62 NSCLC
# [5] = tested on: NCI-H460 lung
# [6] = tested on: HOP-92 NSCLC
# [7] = tested on: NCI-H522 lung
# [8] = tested on: A549/ATCC NSCLC
# [9] = tested on: 786-0 renal
# [10] = tested on: COLO 205 colon
SMILES,growth [1],growth [2],growth [3],growth [4],growth [5],growth [6],growth [7],growth [8],growth [9],growth [10]
O=S(=O)(c1ccc(N/N=C\c2ccccc2)cc1)c1ccc(N/N=C/c2ccccc2)cc1,43.6%,83.3%,80%,46.6%,40.4%,8.56% (active),60%,60%,83.4%,88.9%
CCOC(=O)N1CCN(CCCCl)CC1,103%,102%,101%,109%,105%,95%,,94.8%,98.4%,
C1=C2CNCC3=Cc4ccc5ccccc5c4OC23Oc2c1ccc1ccccc21,52.8%,67.7%,98%,43.6%,33.5%,37.2%,0.285% (active),50.6%,,50.8%
CC1(c2ccccc2)NC(=O)N(CC(=O)Nc2cccc(I)c2)C1=O (stereo not given),95.3%,72.2%,83.8%,76.7%,93.3%,60.1%,67.5%,87.6%,95.3%,106%
COc1cc2c(cc1[N+](=O)[O-])-c1ccc([N+](=O)[O-])cc1/C2=N\O,88.2%,66%,113%,110%,84%,100%,51.2%,83.5%,79.6%,79.6%
CC(C)CN(C(=O)c1ccc(Cl)cc1)c1c(N)n(CC(C)C)c(=O)[nH]c1=O,95.8%,98.7%,103%,90.6%,88.4%,80.6%,,98.8%,91.4%,122%
CC(O)/C=C/C=C/C(O)CC/C=C/C(=O)NCC(C)(C)O (stereo not given),95.3%,108%,106%,110%,101%,96.1%,,96.1%,109%,118%
COc1cccc(-c2nc3occn3c2-c2ccnc(NCCCNS(=O)(=O)c3cccc(F)c3)n2)c1,89.7%,62.2%,107%,108%,82.6%,91.9%,74.9%,97.4%,103%,45.5%
CC(C)CCSc1nc(NNC(N)=O)c(C#N)c(-c2ccccc2)n1,91.3%,96.6%,106%,105%,112%,86.1%,,106%,75.2%,121%
O=C1Nc2c(ccc(Cl)c2Cl)/C1=C/c1ccccn1,81.5%,93.5%,93.4%,88.5%,97.6%,66.2%,,13%,12.5%,
COC(=O)C1NC(=S)N(c2ccc(Cl)cc2)C1/C=C/c1ccccc1 (stereo not given),91%,104%,110%,103%,109%,78.6%,93.7%,98.1%,,108%
O=C1c2ccccc2C(=O)c2c(NCCN=Cc3ccccc3O)cccc21,66.6%,56.3%,68.3%,21.7%,20.9%,32%,58.2%,49%,-48.4% (active),42.2%
COc1ccc(-c2cnnc3c(-c4cccc(C(F)(F)F)c4)cnn23)cc1,70.4%,60.9%,45.7%,3.24% (active),36%,52.7%,,63.5%,7.61% (active),135%
COc1c(Cl)cc(Cl)c2ccc(C=C3C(=O)NC(=S)NC3=O)nc12,101%,100%,113%,93.7%,103%,116%,,104%,-90.9% (active),113%
N#CC1=C(N)Oc2c(ccc3ccccc23)C1c1ccc([N+](=O)[O-])cc1 (stereo not given),79.1%,66.7%,95.2%,73.3%,69.8%,93.4%,,73%,102%,105%
Clc1nc(Cl)c2ncn(CC3(Cn4cnc5c(Cl)nc(Cl)nc54)COC3)c2n1,-70.2% (active),-81.3% (active),-100% (active),-82.3% (active),-65.5% (active),-91.9% (active),,-77% (active),-98.7% (active),-76.6% (active)
c1ccc(CCSc2ncnc3nc[nH]c23)cc1,96.8%,86.6%,113%,103%,82%,110%,,77.3%,102%,90.1%
COc1cc(C2CC(c3cccc(Nc4ccncc4)c3)=NN2c2ccccc2)cc(OC)c1OC (stereo not given),90%,96%,80.1%,59.6%,4.66% (active),28.1%,,44.9%,69.1%,-52.5% (active)
COc1ccc(C(=O)/C=C/c2c(OC)cc(OC)cc2OC)c(OC)c1,26.1%,69.5%,56.2%,40.4%,8.76% (active),31.5%,-6.76% (active),31.6%,26.2%,8.18% (active)
COc1ccc(-c2nc(SC)nc(N3CCOCC3)c2C#N)cc1,98.6%,95.4%,102%,88.5%,109%,71.2%,,95.2%,76.8%,99%
CCCCCCCCCCN=C(N)N=C(N)N,29.4%,47.4%,80.9%,50.6%,,21.2%,53%,70.1%,26.2%,32%
c1ccc(-c2nn(-c3ccccc3)[n+](-c3ccccc3-c3ccccc3)n2)cc1,5.14% (active),28.1%,40.6%,32.6%,5.11% (active),-24.4% (active),,17.3%,30.8%,-34.5% (active)
COc1cc2ncnc(Nc3ccc(C(=O)/C=C/c4ccc(C(F)(F)F)cc4F)cc3)c2cc1OC,99.5%,92.7%,99.7%,144%,,113%,98.3%,95.2%,85.6%,160%
CN1CCN(c2c(F)cc(NC3=C(Cl)C(=O)c4ncccc4C3=O)cc2F)CC1,82.8%,97.1%,108%,111%,,41%,-9.58% (active),109%,101%,64.7%
O=C(Nc1sc2c(c1C(=O)O)CCCC2)c1cccc(C(F)(F)F)c1,90.1%,103%,95%,104%,,79.2%,78.7%,85.3%,94%,113%
COc1ccc(C(=O)c2cc(C)c(OC)c(C)c2)c(OC)c1N(C(=O)C(Cl)Cl)C(=O)C(Cl)Cl,21.9%,15.9%,41.5%,17.7%,2% (active),2.49% (active),,13.6%,14.1%,-34.6% (active)
C#Cc1cccc(NC(=O)Nc2cccc(N=C=S)c2)c1,99.3% [8.25 µM],101% [8.25 µM],95.1% [8.25 µM],115% [8.25 µM],,106% [8.25 µM],90.9% [8.25 µM],90.8% [8.25 µM],95.4% [8.25 µM],130% [8.25 µM]
CC(=O)CCSc1ccc(OC(C)=O)cc1,100%,101%,103%,98%,,79.8%,82.3%,88.3%,100%,116%
CCCCCCOc1ccc(/C=N/Nc2cc(C)nc3ccc(Br)cc23)cc1,14%,71.1%,-73.7% (active),-65.4% (active),,34.5%,-61.4% (active),-59.5% (active),-87.7% (active),-51.8% (active)
